Data reported in PubChem BioAssay AID1159580 (chemical genetic matrix, 2015).
Values joined by “and” are separate entries in the source; they are usually repeats but may differ in a detail not shown here. Equal values may be shown once. The campaign covered roughly 5,500 compounds. About 2,000 (36%) were called active. Another 18% or so got no clear call; they are omitted. No stated cut-off is given here; in the data, active means normalized growth mostly below about 0.91 (no sharp cut-off); inconclusive means no clear call, values can overlap the other calls; inactive means mostly above about 0.92. The list shows a part of the results.

Assay: chemical genetic growth profiling, strain panel (AID 1159580);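 further: tested at 20 µM; growth read once vehicle control cultures reached saturation at 30 °C; 1 = growth at the plate median or of vehicle wells; lower values mean less growth of the strain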
Conditions: S. cerevisiae deletion strains, growth OD

Measured: normalized growth

NC(C(=O)O)C(O)C(=O)O (stereo not drawn)
inactive: locus YAL013W, strain DEP1, active compounds read low 1.04 | locus YAL021C, strain ccr4, active compounds read low 0.941 | locus YAL026C, strain drs2, active compounds read low 0.998 | locus YAL030W, strain snc1, active compounds read low 0.98 | locus YBL061C, strain skt5, active compounds read low 0.996 | locus YBR009C, strain hhf1, active compounds read low 0.955 | locus YBR021W, strain FUR4, active compounds read low 0.993 | locus YBR023C, strain chs3, active compounds read low 0.994 | locus YBR171W, strain sec66, active compounds read low 0.997 | locus YBR229C, strain ROT2, active compounds read low 1.01 | locus YBR231C, strain swc5, active compounds read low 1.03 | locus YBR279W, strain paf1, active compounds read low 0.993 | locus YCL011C, strain gbp2, active compounds read low 0.98 | locus YCL016C, strain dcc1, active compounds read low 0.978 | locus YCL029C, strain bik1, active compounds read low 1.03 | locus YCL061C, strain MRC1, active compounds read low 1 | locus YCL069W, strain vba3, active compounds read low 0.991 | locus YCR088W, strain abp1, active compounds read low 1 | locus YDL005C, strain med2, active compounds read low 0.982 | locus YDL035C, strain GPR1, active compounds read low 1.02 | locus YDL040C, strain nat1, active compounds read low 0.996 | locus YDL074C, strain BRE1, active compounds read low 1.02 | locus YDL101C, strain DUN1, active compounds read low 1.02 | locus YDL134C, strain PPH21, active compounds read low 1.01 | locus YDL185W, strain tfp1, active compounds read low 1.02 | locus YDL192W, strain arf1, active compounds read low 1.02 | locus YDR001C, strain nth1, active compounds read low 0.97 | locus YDR069C, strain doa4, active compounds read low 0.969 | locus YDR101C, strain arx1, active compounds read low 1.04 | locus YDR137W, strain rgp1, active compounds read low 0.982 | locus YDR159W, strain sac3, active compounds read low 1.05 | locus YDR162C, strain NBP2, active compounds read low 1.04 | locus YDR195W, strain ref2 0.973 | locus YDR297W, strain sur2, active compounds read low 0.994 | locus YDR318W, strain mcm21, active compounds read low 1.01 | locus YDR334W, strain swr1, active compounds read low 0.983 | locus YDR335W, strain msn5, active compounds read low 0.986 | locus YDR388W, active compounds read low 1.02 | locus YDR392W, strain spt3, active compounds read low 0.91 | locus YDR502C, strain sam2, active compounds read low 1.03 | locus YEL003W, strain gim4, active compounds read low 0.999 | locus YEL037C, strain rad23, active compounds read low 0.983 | locus YEL061C, strain CIN8 (second series), active compounds read low 0.99 | locus YEL061C, strain CIN8, active compounds read low 1.01 | locus YER015W, strain faa2, active compounds read low 0.997 | locus YER016W, strain bim1, active compounds read low 0.991 | locus YER110C, active compounds read low 1.03 | locus YER111C, strain swi4, active compounds read low 0.994 | locus YER155C, strain BEM2 (second series), active compounds read low 1.03 | locus YER155C, strain BEM2, active compounds read low 0.983 | locus YER167W, strain BCK2, active compounds read low 1.01 | locus YFR010W, strain ubp6, active compounds read low 0.986 | locus YGL078C, strain dbp3, active compounds read low 1.02 | locus YGL086W, strain mad1, active compounds read low 1 | locus YGL167C, strain pmr1, active compounds read low 0.969 | locus YGL173C, strain kem1, active compounds read low 0.999 | locus YGL227W, strain vid30, active compounds read low 0.997 | locus YGL240W, strain doc1, active compounds read low 1 | locus YGL248W, strain PDE1, active compounds read low 1.02 | locus YGL253W, strain hxk2, active compounds read low 1.02 | locus YGR078C, strain PAC10, active compounds read low 1.02 | locus YGR135W, strain pre9, active compounds read low 1.01 | locus YGR252W, strain gcn5, active compounds read low 0.999 | locus YHR013C, strain ard1, active compounds read low 0.969 | locus YHR027C, strain rpn1, active compounds read low 0.991 | locus YHR030C, strain SLT2, active compounds read low 1 and 1.03 | locus YHR079C, strain IRE1 (second series), active compounds read low 1.02 | locus YHR079C, strain IRE1, active compounds read low 1.03 | locus YHR094C, strain hxt1, active compounds read low 1.02 | locus YHR129C, strain ARP1, active compounds read low 1.01 | locus YHR142W, strain chs7, active compounds read low 0.983 | locus YHR200W, strain rpn10, active compounds read low 1.02 | locus YIL066C, strain RNR3, active compounds read low 1.02 | locus YIL073C, strain SPO22, active compounds read low 1.09 | locus YIL125W, strain kgd1, active compounds read low 1.01 | locus YIR030C, strain dcg1, active compounds read low 1.02 | locus YJL092W, strain hpr5, active compounds read low 0.986 | locus YJL095W, strain BCK1 (second series), active compounds read low 0.993 | locus YJL095W, strain BCK1, active compounds read low 1.03 and 1.06 | locus YJL115W, strain asf1, active compounds read low 0.965 | locus YJL129C, strain trk1, active compounds read low 1.02 | locus YJL134W, strain LCB3, active compounds read low 1.01 | locus YJL154C, strain vps35, active compounds read low 0.987 | locus YJL164C, strain tpk1, active compounds read low 0.96 | locus YJL166W, strain qcr8, active compounds read low 0.988 | locus YJL168C, strain set2, active compounds read low 1.01 | locus YJL187C, strain SWE1 (second series), active compounds read low 1.03 | locus YJR043C, strain POL32, active compounds read low 1.02
